For 88 compounds, inhibition results are on record in PubChem BioAssay AID588391 (Broad Institute, 2011).

Molecules are shown by their SMILES. Screen size: about 350,000 compounds; about 180 (0.051%) were called active.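 The calls were made as follows: active = mean inhibition across replicates of 30% or more, whatever share of single replicates reach that level; inconclusive = mean inhibition below 30% while every single replicate reaches 30%; inactive = the rest.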 This excerpt belongs to a sample that is enriched for actives.

This test deals with Protein disulfide-isomerase (Homo sapiens) (UniProt P07237). Briefly: inhibitors of human PDI, primary screen, biochemical, turbidity, single point, plate reader (AID 588391).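 Also: absorbance from insulin aggregation driven by PDI reduction with DTT.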 To be noted: PDI insulin aggregation turbidity, A650, 90 min; at 10 µM; hits give high values.
Sequence of Protein disulfide-isomerase (Homo sapiens) (P07237 whole entry, looked up): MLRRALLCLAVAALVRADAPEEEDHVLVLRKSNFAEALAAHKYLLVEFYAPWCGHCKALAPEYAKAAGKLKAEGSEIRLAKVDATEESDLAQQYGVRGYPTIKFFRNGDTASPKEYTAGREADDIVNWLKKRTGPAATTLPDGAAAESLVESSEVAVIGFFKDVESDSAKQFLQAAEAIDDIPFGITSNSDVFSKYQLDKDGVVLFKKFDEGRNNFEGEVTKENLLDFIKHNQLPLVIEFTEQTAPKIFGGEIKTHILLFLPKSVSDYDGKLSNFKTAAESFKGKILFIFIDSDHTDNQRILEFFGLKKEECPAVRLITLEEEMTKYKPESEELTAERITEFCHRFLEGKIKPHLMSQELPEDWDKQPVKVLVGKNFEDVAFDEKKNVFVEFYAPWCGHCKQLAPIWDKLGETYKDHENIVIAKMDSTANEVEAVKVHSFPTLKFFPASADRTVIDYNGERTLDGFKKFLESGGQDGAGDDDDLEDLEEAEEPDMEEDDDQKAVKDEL
Consider `Cc1ccc(NS(=O)(=O)c2cc3c(cc2Br)NC(=O)CO3)cc1C`, for which the inhibition is -4.51% (inactive).
In the case of `O=CNc1cc(-c2ccc(C(=O)N3CCOCC3)cc2)cn2c(-c3ccc(F)cc3)cnc12`, the inhibition is -18.3% (inactive).
Turning to `CN1CCN(C(=O)c2ccc(-c3cc4nc(NCc5cccnc5)n(C)c(=O)c4s3)cc2)CC1`, the inhibition was 16.2% (inactive).
Consider `OC(c1ccc(Cl)cc1)c1ncc(-c2ccc(Cl)cc2)[nH]1` (stereo not drawn), for which the inhibition is -6.36% (inactive).
For `CCCNC(=O)c1cc(C2CCCCN2S(=O)(=O)c2ccc(C#N)cc2)on1` (stereo not drawn) the value was 9% (inactive); for `CCN(CC)C(=O)C1CCCN(Cc2cccc(Cl)c2)C1` (stereo not drawn), -5.23% (inactive); for `CC(C)c1cccc(-c2csc(C(O)c3ccccc3)n2)c1` (stereo not drawn), 4.52% (inactive).
For `CCOC(=O)c1c(-c2ccccc2)oc2ccc(OCC(=O)NN)cc12` the value was -2.38% (inactive).
As for `O=C(NCc1cccnc1)c1cc(C2CCCCN2C(=O)CCc2ccccc2)on1` (stereo not drawn), the figure is 3.32% (inactive); as for `CC=CCn1c(SCCCc2ccccc2)nc2c1c(=O)[nH]c(=O)n2C`, 8.5% (inactive); as for `CC(=O)Nc1cc(-c2ccccc2N(C)C)cn2c(-c3ccc(F)c(Cl)c3)cnc12`, -1.53% (inactive).
As for `NC(c1csc(NC(=O)Nc2cccc(C(F)(F)F)c2)n1)C1CCCCC1` (stereo not drawn), the inhibition is 0.691% (inactive).
With `O=C(NCc1ccc(F)cc1)c1cc(C2CCCCN2C(=O)c2cccs2)on1` (stereo not drawn), the inhibition is -0.163% (inactive).
As to `CC(C)Oc1cc(F)ccc1-c1cc(C(=O)Nc2cccc(Cl)c2)[nH]n1`, the inhibition was 12.1% (inactive).
For `Cc1nc2c(OCc3ccc(Cl)cc3)cccn2c1N(C)Cc1cccs1` the value was -1.78% (inactive); for `CC1(C(=O)NS(=O)(=O)c2ccc3ccccc3c2)CCN1C(=O)C1(c2ccc(Cl)cc2)CCC1` (stereo not drawn), 8.48% (inactive); for `Nc1nc(CSc2nnnn2-c2ccccc2)nc(Nc2ccccc2)n1`, -5.2% (inactive).
Consider `CCc1ccc2c(c1)NC(=O)C2(C)Cc1ccc(OC(F)(F)F)cc1` (stereo not drawn), for which the inhibition was 8.05% (inactive).
For `Cc1nc(C(F)(F)F)ccc1C(=O)N1CCC1(C)C(=O)NS(=O)(=O)c1ccc(F)cc1F` (stereo not drawn) the value was -2.79% (inactive); for `COc1ccc(C2CC(c3cccc(OC)c3)=NN2c2ccc(S(N)(=O)=O)cc2)cc1` (stereo not drawn), -2.45% (inactive).
As to `CC1(C(=O)NCc2ccc3c(c2)OCO3)CCN1CCc1ccccc1` (stereo not drawn), the inhibition was 3.4% (inactive).
Consider `COc1cccc(CNc2nc3cc(-c4csc5ccccc45)sc3c(=O)n2C)c1`, for which the inhibition was -2.68% (inactive).
For the compound `CCNC(=O)C1CCCN(C(=O)c2ccc(OC)cc2OC)CC1` (stereo not drawn), the inhibition was -2.37% (inactive).
As for `CCOC(=O)C1CCN(Cc2c(C(=O)N3CCOCC3)nc3c(C)cccn23)CC1`, the inhibition was -7.14% (inactive).
In the case of `COc1ccccc1CNC(=O)c1cc(-c2cc(F)ccc2OC)n[nH]1`, the inhibition was -13.3% (inactive).
For `CC1(C(=O)NS(=O)(=O)c2cccc(OC(F)F)c2)CCN1C(=O)COc1ccc(Cl)cc1` (stereo not drawn) the value was -2.12% (inactive); for `CC(=O)Nc1ccc(C=CC(=O)c2ccc([N+](=O)[O-])cc2)cc1`, -14.3% (inactive); for `CC(=O)Nc1cccc(-c2cc(NC=O)c3ncc(-c4ccc(F)c(Cl)c4)n3c2)c1`, -0.607% (inactive).
For `OC[C@@H]1CN(Cc2ccncc2)C[C@H](n2cnc3c(N4CCN(c5ccccc5)CC4)ncnc32)O1`, the inhibition was -1.41% (inactive).
On to `CCOC(=O)c1c(NC(C)=O)sc2c(O)c(Br)ccc12`, for which the inhibition was 3.13% (inactive).
Turning to `CN(C)CCNC(=O)c1cccc(-c2cnc3c(NC=O)cc(-c4cccc(C(F)(F)F)c4)cn23)c1`, the inhibition is 4.96% (inactive).
For the compound `Cc1cc(C)n2nc(C(=O)NC(C)(C)C)nc2n1`, the inhibition was 0.598% (inactive).
On to `CC(C)(C)c1ccc(S(=O)(=O)NC(=O)C2(C)CCN2C(=O)CC2CC2)cc1` (stereo not drawn), for which the inhibition is 4.79% (inactive).
With `CC1(Oc2ccccc2-c2ccno2)CCN(Cc2ccc(-c3ccccc3)o2)C1` (stereo not drawn), the inhibition is 15.2% (inactive).
For `Cc1ccc(Sc2ccc(NC(=O)c3ccc(F)cc3)cc2C#N)cc1` the value was 1.62% (inactive); for `COc1ccc(Br)c(Cn2c(C)c(C(=O)NCc3cccs3)sc2=O)c1`, 6.08% (inactive); for `CCc1nc2c(OCc3ccc(Cl)cc3Cl)cccn2c1N(C)C(=O)C(C)C`, 1.84% (inactive).
As for `CCc1nc2c(OCCC3CCCCC3)cccn2c1N(C)C(=O)c1ccco1`, the figure is 4.27% (inactive); as for `CCCNC(=O)C1(C)CCN(Cc2ccc(Cl)c(Cl)c2)C1` (stereo not drawn), -7.24% (inactive); as for `CC(C)(C(=O)N1CCC1(C)C(=O)NS(=O)(=O)c1ccc(Br)cc1)c1ccccc1` (stereo not drawn), -3.96% (inactive).
In the case of `CCCNC(=O)C1(C)CCCN(Cc2c(C)nn(-c3ccccc3)c2C)C1` (stereo not drawn), the inhibition was 1.08% (inactive).
As to `OC(c1ccccc1)c1nc(/C=C/c2ccc(C(F)(F)F)cc2)cs1` (stereo not drawn), the inhibition was -51.4% (inactive).
Turning to `CC(C)(C)CC(=O)Nc1nc(C(N)Cc2ccc(C(F)(F)F)cc2)cs1` (stereo not drawn), the inhibition is -12.3% (inactive).
Consider `Cc1cccn2c(CN(C)C3CCCc4ccccc43)c(C(=O)N3CCOCC3)nc12` (stereo not drawn), for which the inhibition is 36.6% (active).
Turning to `COc1ccc(-c2ccc(C(=O)NC(C)C)c3occc23)c(C)c1`, the inhibition was -1.92% (inactive).
As for `CCCOc1ccc(F)cc1-c1cc(C(=O)NCc2ccc(F)cc2)[nH]n1`, the inhibition is -0.369% (inactive).
In the case of `OC(c1cc(Cl)cc(Cl)c1)c1ncc(-c2ccccc2C(F)(F)F)[nH]1` (stereo not drawn), the inhibition was -0.656% (inactive).
On to `Cc1cccc(CNC(=O)c2sc(=O)n(Cc3ccccc3C)c2C)c1`, for which the inhibition was -13.7% (inactive).
For `CCOc1cc(N2CCOCC2)c(OCC)cc1NC(=O)COC(=O)[C@H](Cc1c[nH]c2ccccc12)NC(C)=O` the value was 44.5% (active).
On to `Cc1nc2c(OCC(=O)C(C)(C)C)cccn2c1N(C)Cc1cccs1`, for which the inhibition was -1.4% (inactive).
Regarding `O=C(NCc1ccco1)c1cccc(-c2ccc3nncn3c2)c1`, the inhibition is 3.75% (inactive).
In the case of `Cc1cccn2c(CNCC(C)Oc3cccnc3)c(C(=O)N3CCOCC3)nc12` (stereo not drawn), the inhibition was 3.93% (inactive).
As for `CCOC(=O)c1[nH]c2ccc(OC)cc2c1NC(=O)N1CCOCC1`, the figure is -4.02% (inactive).
Turning to `COc1ccc(C(NC(=O)C2CCN(CCCc3ccccc3)CC2)c2cccs2)cc1` (stereo not drawn), the inhibition was -3.76% (inactive).
For `CCCCC(=O)N(C)c1c(CC)nc2c(OCc3ccc(Cl)cc3Cl)cccn12` the value was -3.52% (inactive); for `CC(=O)OC1CCC2C3CCC4=C(CC(F)C(=O)C4)C3CCC12C` (stereo not drawn), 70.6% (active).
Take `COc1ccc(-c2csc(C(O)c3cccc(Cl)c3)n2)cn1` (stereo not drawn): the inhibition is 8.11% (inactive).
As to `COc1ccc(-c2cc(NC(C)=O)c3ncc(-c4cc(OC)c(OC)c(OC)c4)n3c2)cn1`, the inhibition is -21.1% (inactive).
With `COc1cc(NC(=O)c2cc(-c3ccc(F)cc3OC(C)C)n[nH]2)cc(OC)c1OC`, the inhibition is -4.94% (inactive).
In the case of `CCc1nc2c(OCCOc3ccccc3)cccn2c1N(C=O)Cc1ccc(OC)cc1`, the inhibition was 3.19% (inactive).
For `CCc1nc2c(OCc3ccc(C(F)(F)F)cc3)cccn2c1N(C)C(=O)CC(C)C` the value was -3.58% (inactive).
As for `COCCNc1ncnc2c1ncn2[C@H]1CN(Cc2ccc(OC)cc2)C[C@@H](CO)O1`, the figure is -0.829% (inactive); as for `CC(C)Cc1ccc(-c2cc3nc(NCc4cccc(Cl)c4)ccn3n2)cc1`, -8.06% (inactive); as for `Cc1ccc(-c2cnc(C(O)c3cc(Cl)cc(Cl)c3)[nH]2)cc1` (stereo not drawn), -2.73% (inactive).
Consider `OC[C@H]1O[C@@H](c2nc(-c3nc(-c4ccc(F)cc4)no3)cs2)[C@H](O)[C@@H](O)[C@H]1O`, for which the inhibition was 9.06% (inactive).
For `O=C(CCc1ccc(O)cc1)NN=Cc1cc(Br)ccc1O`, the inhibition is 44.5% (active).
Take `COc1cccc(-c2cnc(C(O)c3ccccc3OC)[nH]2)c1` (stereo not drawn): the inhibition is 10.9% (inactive).
For `CCCc1ccc(C(O)c2ncc(-c3cccc(OC)c3)[nH]2)cc1` (stereo not drawn), the inhibition was -4.13% (inactive).
As to `NCCCNC(=S)NCCCN(Cc1ccc(Cl)cc1)c1ccc(Br)cn1`, the inhibition was 22.2% (inactive).
In the case of `CCOC(=O)c1ccccc1NC(=O)COC(=O)C(Cc1c[nH]c2ccccc12)NC(C)=O` (stereo not drawn), the inhibition was 5.96% (inactive).
As for `Cc1ccc(CNC(=O)Nc2nnc([C@H]3C[C@H](O)[C@@H](CO)O3)s2)cc1`, the inhibition is -0.839% (inactive).
As for `CC(=O)Nc1cc(-c2ccc(N3CCN(C)CC3)cc2)cn2c(-c3ccc(F)cc3)cnc12`, the figure is 0.066% (inactive); as for `CC1(Cc2cccc(C#N)c2)C(=O)Nc2ccc(-c3cccc(C(F)(F)F)c3)cc21` (stereo not drawn), 10.6% (inactive); as for `CC1(C(=O)NS(=O)(=O)c2cccc(F)c2)CCN1C(=O)c1cccc2ccccc12` (stereo not drawn), -12.2% (inactive).
For `CCCNC(=O)C1(C)CCN1C(=O)Cc1ccc(-c2ccccc2)cc1` (stereo not drawn), the inhibition was 12.7% (inactive).
As for `O=C1N=C(N2CCc3ccccc3C2)S/C1=C\c1ccc(O)cc1`, the inhibition is -5.75% (inactive).
With `CCCS(=O)(=O)NC(=O)C1(C)CCCN(C(=O)c2cccs2)C1` (stereo not drawn), the inhibition is 5.08% (inactive).
Consider `CS(=O)(=O)c1cccc(-c2ccc3nncn3c2)c1`, for which the inhibition was 1.16% (inactive).
Regarding `O=C(NC(c1ccc(Cl)cc1)c1cnccn1)C1CCN(Cc2ccc(Cl)cc2)CC1` (stereo not drawn), the inhibition is -28.5% (inactive).
As for `CCC(=O)N1CCC(C)(C(=O)Nc2cc(OC)c(OC)c(OC)c2)C1` (stereo not drawn), the figure is -1.21% (inactive); as for `CN(C)CCNC(=O)c1ccc(-c2cn3c(-c4ccc(Oc5ccccc5)cc4)cnc3cn2)cc1`, -1.11% (inactive).
For `Cc1cc(O)ccc1-c1cc(C(=O)NCc2cc(C(F)(F)F)cc(C(F)(F)F)c2)[nH]n1` the value was -11.3% (inactive); for `CCc1ccc(OC2(C)CCN(CCOc3ccc(C)cc3)C2)cc1` (stereo not drawn), -1.04% (inactive); for `CCNC(=S)Nc1ccc2c(c1)c(=O)n(C)n2Cc1ccc(Cl)cc1`, 7.91% (inactive).
In the case of `CCCNC(=O)C1(C)CCN(Cc2csc(-c3ccc(Cl)cc3)n2)C1` (stereo not drawn), the inhibition was 14.3% (inactive).
Take `COc1cccc(NC(=O)C2(C)CCN2Cc2ccccc2Cl)c1` (stereo not drawn): the inhibition is 2.3% (inactive).
Consider `COc1ccc(CC(N)c2csc(NC(=O)Cc3ccccc3)n2)cc1` (stereo not drawn), for which the inhibition was 8.14% (inactive).
As for `Cc1cccc(-c2cnc(C(O)c3cc(C)cc(C)c3)[nH]2)c1` (stereo not drawn), the inhibition was 8.93% (inactive).

The term inhibition denotes the relative decrease from the control value, in per cent.
